# Measured values from the supplement of paper PMC12340641.
# How the values were obtained:
# [1] = target: IKZF1 (dCK*-IKZF1 fusion in HEK293FT) (UniProt Q13422); experiment: inhibition of IKZF1 HTRF signal (DMSO = 0%, pomalidomide 10 uM = 100%); higher = lower IKZF1 protein level; conditions: compound concentration: 5 uM, overnight (~20 h)
# Outline: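 Percent inhibition of IKZF1 signal was calculated per plate with vehicle and a reference degrader as anchors. The anchors were 0% for vehicle and 100% for the degrader, applied to background-subtracted 665/620 nm time-resolved FRET ratios from a commercial HTRF total-IKZF1 kit. Signal came from HEK293FT cells stably expressing an IKZF1 fusion, treated overnight at 37 °C with 5 μM compound in single wells of 384-well plates.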
# [2] = test system: HEK293FT dCK*-only; experiment: relative growth in counter assay (no AraC = 100%, AraC + DMSO = 0%); higher = more growth rescue independent of IKZF1; conditions: compound concentration: 5 uM; AraC concentration: 0.3 uM; overnight pretreatment + 4 days AraC
# Outline: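 Nuclei were counted by imaging after Hoechst 33342 staining on day 5, in HEK293FT cells (300/well, 384-well) expressing only an engineered kinase construct. Compound at 5 μM went in 2 h after seeding, followed after overnight at 37 °C by a nucleoside suicide substrate at 0.3 μM plus medium for 4 days. Per plate, wells lacking suicide substrate defined 100% and those with substrate plus vehicle defined 0%.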
# [3] = test system: HEK293FT dCK*-IKZF1; experiment: relative growth recovery (pomalidomide 10 uM = 100%, DMSO = 0%); higher = more growth rescue (IKZF1 fusion degradation); conditions: compound concentration: 5 uM; AraC concentration: 0.3 uM; overnight pretreatment + 4 days AraC
# Outline: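 Means of duplicates from different days are given for growth recovery, normalised per plate against a reference degrader and vehicle. The reference degrader set the 100% level and vehicle the 0% level. HEK293FT cells stably expressing a deoxycytidine kinase–IKZF1 fusion (300/well, 384-well) received 5 μM compound 2 h after seeding and, after overnight at 37 °C, 0.3 μM of a nucleoside suicide substrate plus medium for 4 days. Nuclei stained with Hoechst 33342 were then counted by whole-well imaging on day 5.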
# Chain of IKZF1 (dCK*-IKZF1 fusion in HEK293FT) (Q13422 whole entry, looked up, the tested form may be a part): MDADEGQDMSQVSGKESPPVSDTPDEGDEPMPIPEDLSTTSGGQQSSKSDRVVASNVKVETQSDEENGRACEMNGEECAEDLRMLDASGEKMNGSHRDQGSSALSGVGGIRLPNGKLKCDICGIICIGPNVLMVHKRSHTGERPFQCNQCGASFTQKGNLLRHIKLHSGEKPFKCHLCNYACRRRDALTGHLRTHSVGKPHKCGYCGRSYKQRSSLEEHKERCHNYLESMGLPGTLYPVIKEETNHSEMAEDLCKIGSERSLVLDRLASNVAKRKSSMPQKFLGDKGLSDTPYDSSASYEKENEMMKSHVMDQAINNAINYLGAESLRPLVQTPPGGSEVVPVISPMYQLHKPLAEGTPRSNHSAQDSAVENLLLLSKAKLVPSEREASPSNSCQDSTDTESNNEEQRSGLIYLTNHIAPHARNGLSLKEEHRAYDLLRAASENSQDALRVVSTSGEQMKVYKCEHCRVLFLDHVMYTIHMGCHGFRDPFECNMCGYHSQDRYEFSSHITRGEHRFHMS
Structure (SMILES),inhibition of IKZF1 HTRF signal [1] [%],relative growth in counter assay [2] [%],relative growth recovery [3] [%]
Clc1ccccc1C(c1ccccc1)(c1ccccc1)n1ccnc1 [Clotrimazole],-53.5,11.9,1.77
O=C(OOC(=O)c1ccccc1)c1ccccc1,-35.6,-0.7,1.32
C[n+]1c2cc(N)ccc2cc2ccc(N)cc21.Nc1ccc2cc3ccc(N)cc3nc2c1 [Acriflavine hydrochloride],6.76,-35.7,-14
CN[C@H]1CC[C@@H](c2ccc(Cl)c(Cl)c2)c2ccccc21,-23.8,0.69,-1.94
O=C(N/N=C/c1ccc([N+](=O)[O-])o1)c1ccc(O)cc1,10.2,-1.19,-2
C[C@H]1O[C@@H](n2cc(F)c(=O)[nH]c2=O)[C@H](O)[C@@H]1O,-24.1,-10.6,0.84
COC1=C(OC)C(=O)C(CCCCCCCCCCO)=C(C)C1=O,41.8,-5.9,-2.21
[2H]C([2H])([2H])C(O)(CCO[C@@H](C)[C@H]1CC[C@H]2/C(=C/C=C3/C[C@@H](O)C[C@H](O)C3=C)CCC[C@]12C)C([2H])([2H])[2H] [maxacalcitol],-24.6,9.68,7.53
O=C1Nc2ccccc2/C1=C1/Nc2ccccc2/C1=N\O [indirubin-3-monoxime],-16.5,4.61,1.19
O=c1oc(-c2ccc(C(F)(F)F)cc2)nn1Cc1cc(Cl)ccc1O,11.5,-6.2,-5.1
O=c1[nH]nc(Sc2ncc([N+](=O)[O-])s2)n1-c1ccc2c(c1)OCCO2,-27.9,-34.9,-12.8
CN(C)CC/C=C1\c2ccccc2CSc2ccccc21 [dosulepin],-26.3,-9.29,-1.36
NC(=O)N1c2ccccc2CC(=O)c2ccccc21,17.9,5.74,-1.02
CO[C@H]1/C=C/O[C@@]2(C)Oc3c(C)c(O)c4c(O)c(c5c(c4c3C2=O)=NC2(CCN(CC(C)C)CC2)N=5)NC(=O)C(C)=CC=CC(C)[C@H](O)[C@@H](C)[C@@H](O)[C@@H](C)[C@H](OC(C)=O)[C@@H]1C (some centres undefined) [Rifabutin],0.83,3.92,-0.05
Nc1ccc(S(=O)(=O)Nc2cnc3ccccc3n2)cc1,-31.3,-4.7,-1.83
COC(=O)C1=C(C)NC(C)=C(C(=O)OC/C=C/c2ccccc2)C1c1cccc([N+](=O)[O-])c1 (centres undefined) [Pranidipine],13.9,-3.72,-0.3
C=CC[C@@H]1/C=C(\C)C[C@H](C)C[C@H](OC)[C@H]2O[C@@](O)(C(=O)C(=O)N3CCCC[C@H]3C(=O)O[C@H](/C(C)=C/[C@@H]3CC[C@@H](O)[C@H](OC)C3)[C@H](C)[C@@H](O)CC1=O)[C@H](C)C[C@@H]2OC [Tacrolimus],-32.9,18.6,12.2
CO[C@H]1C[C@@H]2CC[C@@H](C)[C@@](O)(O2)C(=O)C(=O)N2CCCC[C@H]2C(=O)O[C@H]([C@H](C)C[C@@H]2CC[C@@H](O)[C@H](OC)C2)CC(=O)[C@H](C)/C=C(\C)[C@@H](O)[C@@H](OC)C(=O)[C@H](C)C[C@H](C)/C=C/C=C/C=C/1C [Rapamycin],-24.4,-20.8,-7.58
COc1cccc2c1C(=O)c1c(O)c3c(c(O)c1C2=O)C[C@@](O)(/C(CO)=N/NC(=O)CCCCCN1C(=O)C=CC1=O)C[C@@H]3O[C@H]1C[C@H](N)[C@H](O)[C@H](C)O1 [Aldoxorubicin],-9,-35.5,-14
CCN(CC)CCOc1ccccc1C(=O)CCc1ccccc1 [etafenone],11,2.17,-1.08
CCN1CCN(Cc2ccc(-c3cc4c(N[C@H](C)c5ccccc5)ncnc4[nH]3)cc2)CC1,-37.1,-18.1,-8.18

Structure (SMILES),inhibition of IKZF1 HTRF signal [1] [%],relative growth in counter assay [2] [%],relative growth recovery [3] [%]
COc1ccc(-c2ccc3c(N4CCOC[C@@H]4C)nc(N4CCOC[C@@H]4C)nc3n2)cc1CO,50,-33.9,-13.8
COc1ccc(Cl)cc1C(=O)NCCc1ccc(S(=O)(=O)NC(=O)NC2CCCCC2)cc1,-51.9,-0.06,3.14
COc1cc(NS(=O)(=O)c2ccc(N)cc2)ncn1,-31.4,-5.7,-0.825
CNC(=O)Nc1ccc(-c2nc(N3CC4CCC(C3)O4)c3cnn(C4CCC5(CC4)OCCO5)c3n2)cc1,70.5,-32.9,-13.5
C[C@H]1[C@H](OC(=O)CCC(=O)O)O[C@@H]2O[C@@]3(C)CC[C@H]4[C@H](C)CC[C@@H]1[C@@]24OO3,37.4,-30,-9.71
Oc1ccc(/C=C/c2cc(O)cc(O)c2)cc1 [Resveratrol],-25.5,5.43,2.06
Cc1cc(NC(=O)C(c2ccccc2)N2CCCc3ccccc32)no1 (centres undefined),-21.4,-9.71,1.48
O=C1OCCN1/N=C/c1ccc([N+](=O)[O-])o1,-32.5,-3.23,-3.37
O=C(N/N=C/c1ccccc1O)c1ccccc1O,-40.4,0.05,-2.29
Cc1cc([C@H](C(=O)N2C[C@H](O)C[C@H]2C(=O)N[C@@H](CC(=O)N2CCC(C#Cc3ccc(C(=O)N[C@H]4C(C)(C)[C@H](Oc5ccc(C#N)c(Cl)c5)C4(C)C)cc3)CC2)c2ccccc2)C(C)C)on1,9.95,5.85,-0.74
O=C(Nc1cccc(Cl)c1)Nc1ncc(CCNc2ncnc3ccsc23)s1 [SNS-314 methanesulfonate],-27,-30.3,-6.71
O=C1c2c(O)ccc(O)c2C(=O)c2c(NCCNCCO)ccc(NCCNCCO)c21,5.77,-35.5,-13.7
C1CCC(C(CC2CCCCN2)C2CCCCC2)CC1 (centres undefined),11.6,-1.13,-2.33
CCc1c2c(nc3ccc(O)cc13)-c1cc3c(c(=O)n1C2)COC(=O)[C@]3(O)CC,36.8,-33.9,-13
Cc1cc(C)nc(NS(=O)(=O)c2ccc(NC(=S)NC(=O)COc3ccc(Br)cc3Cl)cc2)n1,-36.5,0.75,1.03
COc1cc(/C=C2\CCC/C(=C\c3ccc(O)c(OC)c3)C2=O)ccc1O [cyclovalone],-30.9,-31.6,2.27
Nc1ccc(-c2ccc3ncc4ccc(=O)n(-c5cccc(C(F)(F)F)c5)c4c3c2)cn1 [torin-2],66.5,-34.6,-12.2
COC(=O)C1=C(C)NC(C)=C(C(=O)OC(C)C)C1c1cccc2nonc12 (centres undefined) [isradipine],-28.6,-4.67,1.6
COc1cc(CN(CCN)C(=O)c2cccs2)ccc1OCc1ccccc1,-24.8,7.03,0.355
O=C(O)c1ccc(S(=O)(=O)N(Cc2ccc(OC(F)(F)F)cc2)c2ncc(C(F)(F)F)cc2Cl)cc1,-23.7,5.77,2.16
CCCCCCCC[N+](C)(C)Cc1ccccc1 [benzyldimethyloctylammonium],-57.3,4.74,5.02

Structure (SMILES),inhibition of IKZF1 HTRF signal [1] [%],relative growth in counter assay [2] [%],relative growth recovery [3] [%]
O=C(/C=C/c1ccc(O)cc1)c1ccc(O)cc1O [Isoliquiritigenin],-0.21,-7.18,-1.02
COC1CCN(c2cccc(-c3cc(NC(C)=O)nc(-n4nc(C)cc4C)n3)n2)CC1,-25.1,7.56,-1.86
CCCSc1ccc2[nH]c(NC(=O)OC)nc2c1,-15.2,-32.2,-11.2
COc1cc(NC(=O)c2ccc(-c3ccc(Cl)cc3)o2)cc(OC)c1,-48.3,14.9,7.22
CC[n+]1c(-c2ccccc2)c2cc(N)ccc2c2ccc(N)cc21,39.8,-32.8,-12.2
CCCCCCCC/C=C\CCCCCCCC(=O)NCCO [oleoylethanolamide],-34.1,0.5,1.78
COc1ccc2cc1Oc1ccc(cc1)C[C@H]1c3cc(c(OC)cc3CCN1C)Oc1c(OC)c(OC)cc3c1[C@H](C2)N(C)CC3 [Tetrandrine (Fanchinine)],8.84,-14.3,-3.42
COc1c(C/C=C(\C)CCC(=O)O)c(O)c2c(O)occ2c1C [Mycophenolic Acid],14.9,-30.9,-9.99
CC1=C(/C=C/C(C)=C/C=C/C(C)=C/C(=O)Nc2ccc(O)cc2)C(C)(C)CCC1 [Fenretinide],-30.4,-13.7,-1.99
O=C(c1cccc(Cl)c1F)N1CCN(Cc2cccc(Nc3nccs3)n2)CC1,-54.8,-32.1,-11.2
CCC(=O)N1CCN(c2ccc(-n3c(=O)ccc4cnc5ccc(-c6cnc7ccccc7c6)cc5c43)cc2C(F)(F)F)CC1 [Torin 1],35.7,-27.5,-10.5
COc1ccc(CN2C(=O)C(=O)c3cc(OC(F)(F)F)ccc32)cc1,-14.2,-33.6,-11.5
COc1c(C)c2c(c(O)c1C/C=C(\C)CCC(=O)O)C(=O)OC2,-27.2,-31.1,-11.7
Clc1ccc(COC(Cn2ccnc2)c2ccc(Cl)cc2Cl)c(Cl)c1 (centres undefined) [Miconazole],20.3,1.72,3.22
O=C1OC2(c3ccc(O)cc3Oc3cc(O)ccc32)c2ccccc21,28.2,-3.82,-3.9
COC(=O)Nc1nc2cc(C(=O)c3cccs3)ccc2[nH]1 [nocodazole],-12,-33,-11.6
CN(C)CCCN1c2ccccc2Sc2ccc(Cl)cc21,-47.9,-0.83,-1.89
CC(C)(C)c1ccc(-c2nc3ccccc3[nH]2)cc1,-0.19,3.59,11.5
O=S(=O)(O)CCSSCCS(=O)(=O)O,-1.7,-2.36,0.365
O=c1[nH]c2ccccc2n1C1CCN(CCOc2ccccc2)CC1 [oxiperomide],23.7,-11.6,2.25
Clc1ccc(C(Cn2ccnc2)OCc2csc3c(Cl)cccc23)c(Cl)c1 (centres undefined) [Sertaconazole],-18.6,3.66,1.54
